PNC inhibitor: High Content Assay for Compounds that inhibit the Assembly of the Perinucleolar Compartment | PC3M PTB-GFP, PNC prevalence imaging, 16 h; hits give low values | activity change (PNC), negative = inhibition, % at 10 µM | 140,000 tested, 3.1% active;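 active = readout at or below -70, meaning at least 70% loss of cells showing the perinucleolar compartment, a nuclear body marking cancer cells; inconclusive = readout between -30 and a set limit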
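PC3M cells stably expressing PTB-GFP, 750–1000 cells/well, treated 16 h at 37 °C with compound (23 nl of library stock), in duplicate. After paraformaldehyde fixation and Hoechst stain, imaged at 20x; PNC prevalence scored by image analysis.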
aGal spleen mod: qHTS Assay for Inhibitors and Activators of Human alpha-Galactosidase From Spleen Homogenate; Alpha-galactosidase A (Homo sapiens), P06280; human spleen homogenate, 4MU-alpha-Gal fluorescence, 40 min; Potency, µM (titrated, usually from 80 µM), actives largely listed as inhibitors; 240,000 tested, 0.008% active
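Spleen homogenate 1 ug + cpd (titration) + 4-MU-alpha-D-galactopyranoside 1 mM; 37C 40 min; 50 mM citrate/phosphate pH 5.0, 0.01% Tween-20; stop pH 10; fluorescence 365/440; AC50 via Hill.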
HPGD block: qHTS Assay for Inhibitors of HPGD (15-Hydroxyprostaglandin Dehydrogenase); 15-hydroxyprostaglandin dehydrogenase [NAD(+)] (Homo sapiens), P15428; purified HPGD, NADH fluorescence kinetic, PGE2 substrate; Potency, µM, hits mostly inhibitors; 150,000 tested, 4.3% active; active = well fitted inhibition curve with a large enough effect, not every such curve was filed as active; inconclusive = small, poorly fitted or top-dose-only effect, or another doubt; inactive = no such curve, though single readings can be large or run the other way
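NADH formation kinetics: reaction with 30 uM PGE2 and 1 mM NAD+ (final), 20 nM enzyme, Tris-HCl pH 8 with Tween 20, after 15 min compound preincubation at room temperature. Fluorescence change, last versus first of five reads.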
ALDH1A1 inh: qHTS Assay for Inhibitors of Aldehyde Dehydrogenase 1 (ALDH1A1) | Aldehyde dehydrogenase 1A1 (Homo sapiens), P00352 | Purified ALDH1A1, NADH fluorescence, propionaldehyde substrate | Potency, µM (titrated, usually from 75.3 µM), usual class: inhibitors | 220,000 tested, 7.3% active; active = well fitted inhibition curve with a large enough effect, not every such curve was filed as active; inconclusive = small, poorly fitted or top-dose-only effect, or another doubt; inactive = no such curve, though single readings can be large or run the other way
ALOX12 inhib: qHTS Assay for Inhibitors of 12-hLO (12-human lipoxygenase) | 150,000 tested, 0.12% active | Potency, µM (titrated, usually from 57.1 µM), hits mostly inhibitors | Polyunsaturated fatty acid lipoxygenase ALOX12 (Homo sapiens), P18054 | purified 12-hLO, xylenol orange hydroperoxide absorbance; also: nearly all actives have a fitted effect of over 55% in size
Target sequence (P18054 whole entry, looked up): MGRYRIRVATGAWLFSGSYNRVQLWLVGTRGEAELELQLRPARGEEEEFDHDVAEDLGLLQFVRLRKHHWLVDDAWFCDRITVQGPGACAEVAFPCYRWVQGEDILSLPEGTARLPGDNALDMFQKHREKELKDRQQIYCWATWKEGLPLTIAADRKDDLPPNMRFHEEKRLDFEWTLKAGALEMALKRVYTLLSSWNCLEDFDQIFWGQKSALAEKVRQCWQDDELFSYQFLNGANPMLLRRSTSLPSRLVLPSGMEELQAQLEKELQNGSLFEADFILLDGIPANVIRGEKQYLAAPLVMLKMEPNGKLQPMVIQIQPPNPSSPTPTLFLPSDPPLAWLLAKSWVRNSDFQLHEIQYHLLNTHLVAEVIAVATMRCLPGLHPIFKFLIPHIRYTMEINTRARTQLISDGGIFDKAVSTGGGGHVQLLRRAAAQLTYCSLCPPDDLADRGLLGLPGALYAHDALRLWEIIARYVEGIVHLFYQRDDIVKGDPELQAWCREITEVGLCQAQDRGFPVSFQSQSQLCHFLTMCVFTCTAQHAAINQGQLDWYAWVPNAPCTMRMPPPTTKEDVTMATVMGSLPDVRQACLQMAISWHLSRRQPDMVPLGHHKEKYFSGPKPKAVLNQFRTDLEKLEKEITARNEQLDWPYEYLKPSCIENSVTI
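Lipoxygenase turnover measured by absorbance at 573 and 405 nm after Fe-XO development. Human 12hLO 150 nM, arachidonate 40 uM, pH 7.0 Hepes buffer with detergent; 15 min compound preincubation, 30 min reaction.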
GLA inh pH 4.5: qHTS Assay for Inhibitors of Human alpha-Galactosidase at pH 4.5. purified enzyme, 4-MU-alpha-Gal fluorescence, pH 4.5. activity change, negative = inhibition, % at 105 µM. Alpha-galactosidase A (Homo sapiens), P06280. AID 1467, 2008. 230,000 tested, under 10 active
Numbers stand for hits; i = inactive; ? = inconclusive; nt = not tested or not shown; [ ] = another dose, or the depositor's remark. In the library only some 10% were active in any assay of this set; here they are far more common. Unless noted, calls follow the shape of the dose curve; as a rule, active = well fitted curve in the direction sought with a large enough effect; inconclusive = small, poorly fitted or top-dose-only effect, or another doubt; inactive = no such curve, though single readings can be large; an effect the other way counts as inactive or inconclusive.

SMILES	PNC inhibitor	aGal spleen mod	HPGD block	ALDH1A1 inh	ALOX12 inhib	GLA inh pH 4.5
O=C(CN1CCCCCC1)Nc1ccc(F)c(F)c1	i	?	i	22.4µM	i	i
Cc1noc(-c2ccc(CSCCC(=O)O)cc2)c1NC(=O)OC(C)c1ccccc1Cl (configuration not stated)	nt	i	nt	nt	nt	nt
CCOC(=O)c1c(CCl)nc2ccccc2c1C	nt	i	nt	?	nt	i
Cc1ccc(Nc2nc(-c3sc(NC(=O)c4cccc(Cl)c4)nc3C)cs2)cc1	i	i	i	16µM	i	i
CC(C)(C)OC(=O)N1CCC(C(=O)N[C@@H](Cc2ccccc2)C(=O)O)(c2ccccc2)CC1	i	i	i	i	i	i
C=C(C)COc1ccc(-c2nc(N)ncc2-c2ccc(OC)cc2)c(O)c1	i	i	?	?	i	nt
Cc1cccc(N2CCN(C(=O)C3CCCCC3)CC2)c1C	i	i	i	i	i	i
Cc1ccc(N(CC(=O)Nc2cccc(C)c2)S(=O)(=O)c2cccc3nonc23)cc1	?	i	nt	7.1µM	i	i
O=C(c1ccc(Cl)c([N+](=O)[O-])c1)N1CCN(Cc2ccc3c(c2)OCO3)CC1	nt	i	nt	18.9µM	nt	i
Cc1c(NC(=O)CSc2ccc(Cl)cc2)cccc1-c1nc2cc(Cl)ccc2o1	-113	i	i	i	i	i
N#Cc1cc2c(nc1S(=O)(=O)Cc1ccccc1)CCCC2	nt	i	nt	?	nt	i
CCCCCCCCCCCCSCCOCCO	nt	i	i	i	i[0.00818 µM]	i
COc1ccc(N2CCN(Cc3nc4sc(C)c(C)c4c(=O)[nH]3)CC2)cc1	nt	i	nt	i	nt	i
N[C@H](C(=O)O)c1ccc(O)c(C(=O)O)c1	nt	i	?	?	i	i
O=C(O)c1c(C(=O)O)c2ccccc2[nH]c1=O	nt	i	i	i	nt	i
COc1ccccc1NC(=O)/C(=C/c1cccc([N+](=O)[O-])c1)c1ccccc1	?	i	i	i	i	i
O=C(CSc1nc2ccccc2s1)N/N=C/c1ccc(C(=O)O)cc1	nt	i	nt	i	nt	i
Cc1ccccc1C1NC(=S)NC2=C1C(=O)CCC2 (configuration not stated)	nt	i	nt	22µM	nt	i
Cc1ccc(/C=C/C(=O)c2cc(Br)ccc2OC(=O)c2ccco2)cc1	?	i	i	?	i	i
O=C(CCCCCNC(=O)c1ccccc1Cl)N/N=C/c1ccco1	nt	i	nt	i	nt	i
Cc1cccc(C(=O)NC(=S)Nc2ccccc2C(F)(F)F)c1	i	i	i	18µM	?	i
O=C(CNCCN1CCOCC1)Nc1ccccc1Sc1ccccc1	i	i	i	32µM	i	i
CCN1CCN(CC(O)COCC2COc3ccccc3O2)CC1 (configuration not stated)	nt	i	nt	28µM	nt	i
Cc1ccc(C(=O)N2CCC(C(N)=O)CC2)cc1C	i	i	i	?	i	i
CC(C)CC(OC(=O)c1nsc(Cl)c1Cl)C(=O)NCc1cccs1 (configuration not stated)	i	i	5µM	?	i	i
SMILES	PNC inhibitor	aGal spleen mod	HPGD block	ALDH1A1 inh	ALOX12 inhib	GLA inh pH 4.5
COc1ccc(NC(=O)/C(Cl)=C(/Cl)S(=O)Cc2ccccc2Cl)cn1 (configuration not stated)	nt	i	nt	0.63µM	nt	i
Cc1ccc(C(=O)NCCSCc2ccc(Cl)cc2Cl)cc1[N+](=O)[O-]	i	i	?	?	i	i
CC1CCc2nc(NC(=O)c3ccco3)sc2C1 (configuration not stated)	i	i	i	?	i	i
COCCN1C(=O)c2ccccc2C(C(=O)N2CCN(c3ccccn3)CC2)C1c1ccc(F)cc1 (configuration not stated)	-100	i	i	i	i	i
Cc1cccc(NC(=S)N(Cc2cccs2)Cc2cc3cc(C)cc(C)c3[nH]c2=O)c1	i	i	i	i	i	i
NNC(=O)c1cnn(Cc2ccccc2)c1N	i	i	i	13µM	i	i
COc1ccc(CCNC(=O)c2cc3ccccn3n2)c(OC)c1OC	i	i	?	22µM	i	i
O=C(Nc1ccccc1C(=O)N/N=C/c1ccc(F)cc1)c1ccccc1Br	-114	i	i	?	i	i
COc1cccc([C@@H]2Oc3ccc(OC)cc3C(=O)[C@H]2OC(=O)N[C@H]2CCCc3ccccc32)c1	nt	i	i	?	nt	i
Cc1c(Cl)cccc1NC(=S)NCc1cccn1C	?	i	i	?	i	i
CN(Cc1cn(C)nc1-c1ccccc1F)CC1CCCCO1 (configuration not stated)	nt	i	nt	i	nt	i
Cc1cc(=O)c2cccc(Br)c2[nH]1	-100	i	i	i	i	i
COc1ccc(NC(=S)N2CCC(C(=O)N3CCCCCC3)CC2)cc1	i	i	i	14.1µM	i	i
Nc1ccc(Br)cc1Br	nt	i	nt	nt	nt	i
c1ccc(OCc2nnc3sc(C4COc5ccccc5O4)nn23)cc1 (configuration not stated)	i	i	7.1µM	10µM	i	i
CC1CCC2C(=O)N3C(CCC(C)[C@@H]3c3ccc(-c4ccco4)cc3)C(=O)N2C1c1cccc(N2CCCC2=O)c1 (some centres not stated)	nt	i[17.5 µM]	nt	?	nt	nt
Cc1ccn2cc(CCNC(=O)COc3ccccc3)nc2c1	nt	i	nt	nt	nt	i
CCN(CC1COc2ccccc2O1)S(=O)(=O)c1ccc(C)cc1 (configuration not stated)	i	i	i	i	i	i
COc1ccccc1-n1cnnc1SCC(=O)Nc1ncc(Cl)cc1Cl	?	i	i	4.47µM	i	i
C/C(=N\NC(=O)c1ccoc1C)c1cccnc1	-89	i	i	i	i	i
Cc1ccc(NC(=O)CN2C(=O)S/C(=C\c3cc(C)n(-c4cccc(C(=O)O)c4)c3C)C2=O)cc1	nt	i	nt	13µM	nt	i
CCOc1ccc(C(=O)c2ccc(O)c(O)c2O)cc1	nt	i	?	9.5µM	i	i
CCCn1cc(SCC(=O)NCc2ccco2)c2ccccc21	i	i	18µM	?	i	i
COc1ccccc1/C=N/NC(=O)c1ccc(NC(=O)c2ccccc2Br)cc1	i	i	?	?	i	i
COc1ccc([C@@H](C)C(=O)c2ccc(O)cc2O)cc1	nt	i	i	i	nt	i
Cc1ccc(C(=O)N2CCCC2)cc1Br	i	i	20µM	i	i	i
CCOc1ccccc1NC(=O)c1ccc(S(=O)(=O)N(C)C)cc1	i	i	i	14.1µM	i	i
CCOc1ccc(OCC)c(C2C(C#N)=C(N)N(c3cccnc3)C3=C2C(=O)CC(C)(C)C3)c1 (configuration not stated)	i	i	i	3.5µM	i	i

Assay outcomes as filed in PubChem.
